Assay outcomes deposited in PubChem BioAssay by Broad Institute.
MITF TRPM1 HTS: MITF TRPM1 promoter activation in melanoma cells; SK-MEL-5 TRPM1-promoter luciferase, 24 h; % of positive control, neutral wells = 0; activation, % at 12.5 µM; actives 0.75% (n = 300,000); AID 588334;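 active = mean activation of at least 80% with every replicate also reaching 80%; inconclusive = mean reaches 80% but some replicate falls short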
HSF1 activator: increases HSF-1 driven luciferase reporter signal. NIH3T3-HGL HSF-1 luciferase reporter, MG132, 8 h; 100% = twice DMSO control signal. activation, % at 9 µM. actives 1.7% (n = 300,000). AID 504408;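 active = mean replicate activation of at least 50% with a set share of replicates each reaching 50%; inconclusive = only one of those two conditions met; inactive = mean below 50% and too few replicates reaching it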
esBAF inh: inhibitors of esBAF chromatin remodeling in mouse ES cells; Bmi1-luciferase knock-in reporter, 24 h; 100% = twice the neutral-well signal; reporter increase, % at 12.5 µM; actives 2% (n = 350,000); AID 602393; in the data active = activation above about 40%; inconclusive = no clear call, values can overlap the other calls;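 note: a rise in the Bmi1 reporter signal indicates esBAF inhibition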
Wnt bcat act: Wnt/beta-catenin pathway activation; Wnt/beta-catenin reporter cell assay, activator, plate reader; activation, % at 9.35 µM; actives 1.2% (n = 300,000); AID 743398; in the data active = activation above about 30%, passing the limit was not always enough; inconclusive = no clear call, values can overlap the other calls
HSF1 inh: HSF1 inhibition. NIH3T3-HGL HSE-luciferase, MG132-induced, luminescence 8 h; active compounds read low. activity change, negative = inhibition, % at 7.5 µM (by protocol). actives 0.77% (n = 300,000);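 active = more than half of replicate wells show activity change below -50%, luminescence cut by over half; inconclusive = some wells, but at most half, below -50%; inactive = no replicate well below -50%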;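 note: luciferase reports HSF-1 transcriptional activity via heat shock element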
Hits are given with their value; 0 = inactive; ? = inconclusive; - = no result shown. Most compounds without a hit are left out; they make up all but 3.8% or so of the library.

SMILES | MITF TRPM1 HTS | HSF1 activator | esBAF inh | Wnt bcat act | HSF1 inh
C[C@H]1CN([C@@H](C)CO)C(=O)c2cc(NC(=O)Cc3ccccc3)ccc2O[C@@H]1CN(C)C(=O)Nc1ccc(C(F)(F)F)cc1 | - | - | 0 | - | -
C[C@H](CO)N1C[C@H](C)[C@H](CN(C)CC2CC2)Oc2ccc(NC(=O)Cn3cnnn3)cc2CC1=O | - | - | 0 | - | -
O=C(Cc1ccccc1)N1C[C@H]2[C@@H](c3ccccc31)[C@@H](CO)N2C(=O)Nc1ccc(F)cc1 | - | - | 0 | - | -
FC(F)(F)c1cnc(/C=C/Nc2ccccc2Cl)c(Cl)c1 | 0 | 52 | 0 | 0 | 0
Cc1ccc(S(=O)(=O)NCC(=O)N(CC(=O)NCC2CCCO2)Cc2ccc(Cl)cc2)cc1 (configuration not stated) | 0 | 52 | 0 | 0 | 0
Cc1ccc(NC(=O)Nc2ccc3c(c2)CCC3)cc1 | ? | 0 | - | 0 | 0
CCCn1c(/C=C/c2ccccc2)nc2ccccc21 | 0 | - | 0 | - | -
Cc1ccccc1CSc1nnc(-c2ccncc2)o1 | 0 | 0 | 0 | 0 | 0
Cc1cc(=O)oc2c3c(cc(OCC(=O)N[C@@H](CC(C)C)C(=O)O)c12)OC(C)(C)CC3 | 0 | 0 | 0 | 0 | 0
CN(C)C(=O)C[C@H]1CC[C@@H](NC(=O)C2CCOCC2)[C@@H](CO)O1 | - | - | 0 | - | -
Cc1nc([N+](=O)[O-])c(Br)n1CC(=O)c1cccc([N+](=O)[O-])c1 | 0 | 101.9 | - | 0 | 0
COc1ccc(N2C(=O)c3ccccc3NC23CCCCC3)cc1 | 99 | 0 | 0 | 0 | 0
COc1ccc(S(=O)(=O)Nc2ccc3c(c2)CC(=O)N([C@@H](C)CO)C[C@H](C)[C@@H](CN(C)C(=O)Nc2ccc(F)cc2)O3)cc1 | - | - | 0 | - | -
CCC(C)NC(=O)c1cc(-c2ccc(OC)cc2)on1 (configuration not stated) | 101 | 0 | 0 | - | 0
Cc1ccc(SCCNC(=O)c2ccccc2F)cc1 | 0 | 0 | 0 | 0 | 0
C[C@@H]1CN([C@@H](C)CO)C(=O)c2cc(NC(=O)Cc3ccccc3)ccc2O[C@H]1CN(C)Cc1ccc(C(=O)O)cc1 | - | - | 0 | - | -
Cn1nc([N+](=O)[O-])c(C(C#N)c2nc3ccccc3n2C)c(Cl)c1=O (configuration not stated) | 0 | 61 | - | 0 | 0
CCCc1cc(=O)[nH]c(SCC(=O)Nc2sc(C(N)=O)c(C)c2C(=O)OCCOC)n1 | 0 | - | 0 | 0 | -
CCOC(=O)c1c(NC(=O)CSc2nnc(CNc3ccc(F)cc3)o2)sc(C)c1C | 0 | 0 | - | 0 | 0
Fc1ccc(NC(=S)Nc2nccs2)cc1 | 0 | 64.0 | - | 0 | 0
CC(C)(C)c1ccc(OCCn2ccccc2=O)cc1 | - | ? | 60 | 62 | 0
Cc1ccc(C(=O)Cn2nc(C(=O)O)c3ccccc3c2=O)cc1C | 0 | 64.5 | 0 | 0 | 0
O=C(NCCSCc1ccco1)Nc1ccc(Cl)cc1 | - | 0 | 63 | 0 | 0
c1ccc(-c2csc(N3CCCCCC3)n2)cc1 | 0 | 0 | 42.8 | - | 0
Cc1cccc(-n2ncc3c(N4CCC(C)CC4)ncnc32)c1 | 0 | 0 | 0 | 38 | 0
SMILES | MITF TRPM1 HTS | HSF1 activator | esBAF inh | Wnt bcat act | HSF1 inh
Cc1ccc(NC(=O)O/N=C/c2ccc(F)cc2)cc1 | - | 0 | 56 | 0 | 0
O=c1c2cc(-c3ccccc3)sc2nc2n1CCC2 | - | 0 | - | 60 | 0
Cn1cnc(S(=O)(=O)N[C@H]2CC[C@@H](CC(=O)N3CCN(c4ccccc4)CC3)O[C@H]2CO)c1 | - | - | 0 | - | -
C[C@@H]1CCCCO[C@H](CN(C)S(=O)(=O)c2cccs2)[C@H](C)CN([C@H](C)CO)C(=O)c2cc(NC(=O)Nc3ccc(F)cc3)ccc2O1 | - | - | 0 | - | -
COc1ccc(CCC(=O)Nc2nnc(C)s2)cc1 | - | 0 | - | 63 | 0
O=C1C(=Cc2cccs2)CCc2ccccc21 | - | - | - | 48 | -
N/C(=N\OC(=O)c1ccc(Cl)cc1Cl)c1ccncc1 | - | ? | - | 34.8 | 0
Nc1ccc(-c2nc3cc([N+](=O)[O-])ccc3o2)cc1 | 0 | 58 | 0 | 44 | 0
COC(=O)N/N=C\c1ccccc1OC/C=C/c1ccccc1 | 98 | 0 | 49 | 0 | 0
COC(=O)c1ccc(NC(=O)Nc2ccc(F)cc2F)cc1 | 0 | 0 | 79 | 0 | 0
O=C(N/N=C/c1cn(-c2ccccc2)nc1-c1cc2ccccc2o1)c1cccnc1 | 0 | 0 | - | 73.3 | 0
C[C@H](CO)N1C[C@H](C)[C@H](CN(C)S(=O)(=O)c2cccs2)Oc2ncccc2C1=O | - | - | 0 | - | -
CCCNC(=O)Nc1ccc2c(c1)C(=O)N(C)[C@@H]1CC[C@H](CC(=O)NC)O[C@@H]1CO2 | - | - | 0 | - | -
Cc1cccnc1NC(N)=S | 0 | 0 | - | 0 | 0
COc1ccccc1/C=C/C(=O)NCC(=O)N/N=C/c1cc(Br)ccc1OC | 0 | 59 | - | - | 0
O=C(OCC(=O)c1c[nH]c2ccccc12)c1ccc([N+](=O)[O-])s1 | 0 | 0 | 0 | 0 | 0
O=C(Nc1ccc(Cl)c(Cl)c1)c1ccccc1 | 0 | - | - | 0 | -
Fc1cccc(CSc2ccc(-c3ccc4c(c3)OCO4)nn2)c1 | 0 | 0 | 0 | 0 | 0
CCOc1ccc(N2C(=O)c3ccccc3NC2(C)CC)cc1 (configuration not stated) | 124 | - | 0 | ? | -
COCC(C)NC(=O)c1cc(-c2ccc(O)cc2)on1 (configuration not stated) | - | 0 | 0 | 0 | 0
Cc1nc2sc(-c3ccccc3)cc2c(=O)n1-n1cccc1 | 102 | 0 | 48 | - | 0
CC(=O)Oc1cc(O)c2c(=O)c(OC(C)=O)c(-c3ccc(OC(C)=O)c(OC(C)=O)c3)oc2c1 | 0 | 0 | 43 | - | 0
Cc1ccc(C)c(NC(=O)/C(C#N)=C/c2ccc[nH]2)c1 | 0 | 0 | 0 | 0 | 0
NC(=O)C1CCN(c2nc(-c3cccs3)cs2)CC1 | ? | - | 47 | - | -
COc1ccc(-c2noc(-c3ccoc3C)n2)cc1 | 0 | ? | - | 0 | 0
